The source of these data is PubChem BioAssay AID720514 (Broad Institute, 2013).

Molecules are shown by their SMILES. The whole screen tested about 2,100 compounds, of which about 300 (14%) were called active. Not shown: some 2% with an inconclusive outcome.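 The calls were made as follows: active = every replicate test run called active, with the signal falling and half-maximal concentration within twice the top valid dose; inconclusive = the replicate test runs disagree in their calls; inactive = every test run inactive, including effects in the opposite direction.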 A selection follows. Measured potencies and affinities stand elsewhere.

This experiment in a line: reduced cellular PGC1a acetyl-lysine signal – cell-based, cherry-picked samples, dose response (AID 720514).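 Also: 0% = neutral control wells and -100% = positive control wells; actives lower the acetylation signal so they count as inhibitors of PGC1a acetylation.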 The following applies: U2OS PGC1a acetylation, AlphaLISA, overnight; series mostly up to 19.5 µM; activity change, negative = inhibition: at the top concentration.
`CCCc1cc2c(cc1N(C)S(=O)(=O)c1ccccc1)OCO2`: the “activity change, negative = inhibition” value is 70.3% (inactive). For the compound `Cc1ccc(NC(=O)CN2CCC(NC(=O)Cc3ccccc3)CC2)c(C)c1`, the “activity change, negative = inhibition” value was 132% (inactive). Regarding `O=C(Nc1ccccc1-c1ccccc1)NC1CC2CCCC(C1)N2Cc1ccc(F)cc1` (configuration not stated), the “activity change, negative = inhibition” value is 51.3% (inactive). Take `Cc1nn2c(NCCCN3CCOCC3)c3c(nc2c1-c1ccccc1)CCC3`: the “activity change, negative = inhibition” value was 73.2% (inactive).

For the compound `COC(=O)c1cc2ccsc2n1CC(=O)Nc1cc(Cl)ccc1OC`, the “activity change, negative = inhibition” value is 77.8% (inactive). Turning to `O=C(Cn1nc(C(=O)O)c2ccccc2c1=O)Nc1cccc(Br)c1`, the “activity change, negative = inhibition” value was 25.1% (inactive). As to `Cc1ccc(/C(N)=N/OC(=O)c2ccco2)cc1`, the “activity change, negative = inhibition” value was 305% (inactive).

With `CCCCN(CCCC)S(=O)(=O)c1ccc2oc(C(=O)N3CCOCC3)c(C)c2c1`, the “activity change, negative = inhibition” value is 114% (inactive). Consider `COC(=O)[C@@]1(C)[C@H]2C(=O)N(Cc3ccccc3)C(=O)[C@H]2[C@H]2CN=C(SCC3CC3)N21`, for which the “activity change, negative = inhibition” value is 45.1% (inactive).

Consider `COc1ccc(-n2c(=O)c3c4c(sc3n3c(=S)[nH]nc23)CCC4)cc1`, for which the “activity change, negative = inhibition” value was 238% (inactive). For `CCOc1ccc(NC(=O)CN2CCC(n3cnc4cc(F)ccc43)CC2)cc1` the value was 93.8% (inactive).

For `CO[C@@H](C(=O)N(C)C[C@H]1OCc2ccccc2-c2c(n(C)c3ccccc23)C(=O)N([C@H](C)CO)C[C@H]1C)c1ccccc1`, the “activity change, negative = inhibition” value is 104% [at 21 µM] (inactive). Take `Cc1ccc(Cl)cc1NC(=O)Cn1nc(-c2cccs2)ccc1=O`: the “activity change, negative = inhibition” value was 77% (inactive). Take `Cc1ccccc1NC(=O)c1nc(S(C)(=O)=O)ncc1Cl`: the “activity change, negative = inhibition” value is 46.6% [at 10 µM] (inactive).

For `C[C@@H]1CN([C@H](C)CO)C(=O)c2c(c3ccccc3n2C)-c2ccccc2CO[C@@H]1CN(C)C(=O)Nc1ccc2c(c1)OCO2`, the “activity change, negative = inhibition” value was 102% (inactive).

For the compound `CC(Oc1ccc(Cl)cc1Cl)c1nc(-c2ccc(NC(=O)c3cccnc3)cc2)no1` (configuration not stated), the “activity change, negative = inhibition” value was 232% [at 5 µM] (inactive). `Cc1ccc(-c2nn(C)c(=O)c3ccccc23)cc1S(=O)(=O)NCCN(C)C`: the “activity change, negative = inhibition” value is 32% (inactive). As for `O=C(C[C@H]1CC[C@H](NC(=O)NC2CCCCC2)[C@H](CO)O1)NCc1ccc(Cl)cc1`, the “activity change, negative = inhibition” value is 39.8% (inactive). With `CCCCSc1ccc(NC(=O)c2cccnc2)cc1`, the “activity change, negative = inhibition” value was 221% (inactive). On to `CCn1c(SCC(N)=O)nnc1C(C)C`, for which the “activity change, negative = inhibition” value was 47.9% (inactive). On to `O=C1NC(=Nc2ccccc2Cl)S/C1=C\c1cccc([N+](=O)[O-])c1O`, for which the “activity change, negative = inhibition” value was 47.6% (inactive). For the compound `CC1(Cc2ccc(Cl)s2)C(=O)Nc2c(Cl)ccc(Cl)c21` (configuration not stated), the “activity change, negative = inhibition” value was 39.8% (inactive). `O=C(NCc1ccccc1)N1CCC(n2cnc3cc(F)ccc32)CC1`: the “activity change, negative = inhibition” value was 143% (inactive). As to `COc1ccc(C(=O)NN(C)c2nc(-c3ccccc3)cc(C)c2S(C)(=O)=O)cc1`, the “activity change, negative = inhibition” value is 45.8% (inactive). Consider `O=C(NCc1ccccc1)c1ccc(NC(=O)C2CC2)cc1`, for which the “activity change, negative = inhibition” value is 68.6% (inactive).

Turning to `CSc1nn(-c2ccc(C(=O)OC(C(=O)NC(N)=O)C(C)C)cc2)c(=S)s1` (configuration not stated), the “activity change, negative = inhibition” value is 60.7% (inactive).

As to `CC(=O)Nc1ccc(NC(=O)CN(c2cc(Cl)ccc2Cl)S(C)(=O)=O)cc1`, the “activity change, negative = inhibition” value was 264% (inactive). For `Cc1nc(N2CCN(S(=O)(=O)c3ccc(F)cc3)CC2)c2c(-c3cccs3)csc2n1` the value was 57.9% (inactive); for `Cc1ccc(S(=O)(=O)NC(CC(C)C)C(=O)N2CCCCCCC2)cc1` (configuration not stated), 129% (inactive).

As for `O=[N+]([O-])c1ccc(S(=O)(=O)c2cccc(C(F)(F)F)c2)nc1`, the “activity change, negative = inhibition” value is 88.2% [at 10 µM] (inactive). In the case of `Nc1ccccc1Oc1ncc(C(F)(F)F)cc1Cl`, the “activity change, negative = inhibition” value was 66.8% [at 10 µM] (inactive). The value for `CCOC(=O)c1sc2nc(C)nc(NCc3ccccc3OC)c2c1C` was 33.3% (inactive). Take `CCO[C@H]1OC(C(=O)Nc2ccccc2)=C[C@@H](c2csc3ccccc23)[C@@H]1CCCO`: the “activity change, negative = inhibition” value is 53.7% (inactive). `O=C(NCCCN1CCOCC1)c1ccccc1N1C(=O)[C@@H]2Cc3c([nH]c4ccccc34)C(c3ccccc3)N2C1=O` (some centres not stated): the “activity change, negative = inhibition” value was 76.8% [at 10 µM] (inactive).

For `O=C(Cc1ccccn1)NCC[C@@H]1CC[C@@H](NC(=O)Nc2ccc(C(F)(F)F)cc2)[C@@H](CO)O1`, the “activity change, negative = inhibition” value was -20.7% (inactive).

`O=C(Cc1ccccn1)NCC[C@@H]1CC[C@H](NC(=O)Nc2ccc(C(F)(F)F)cc2)[C@@H](CO)O1`: the “activity change, negative = inhibition” value is 3.56% (inactive).

In the case of `Cc1cccc2sc(N3CCN(C(=O)c4cccs4)CC3)nc12`, the “activity change, negative = inhibition” value is 45.5% (inactive).
